TRPV1 ag – HTS Assay for Compounds that Act as Agonists of the Vanilloid Receptor 1; Transient receptor potential cation channel subfamily V member 1 (Homo sapiens), Q8NER1; hit rate 0.19% among 320,000; activation, % at 8.33 µM; AID 540275, 2011; TRPV1-expressing cells, Fluo-8 calcium influx, agonist mode; in the data active means activation above about 80%; inconclusive means between about 30% and that limit
Target sequence (Q8NER1 whole entry, looked up): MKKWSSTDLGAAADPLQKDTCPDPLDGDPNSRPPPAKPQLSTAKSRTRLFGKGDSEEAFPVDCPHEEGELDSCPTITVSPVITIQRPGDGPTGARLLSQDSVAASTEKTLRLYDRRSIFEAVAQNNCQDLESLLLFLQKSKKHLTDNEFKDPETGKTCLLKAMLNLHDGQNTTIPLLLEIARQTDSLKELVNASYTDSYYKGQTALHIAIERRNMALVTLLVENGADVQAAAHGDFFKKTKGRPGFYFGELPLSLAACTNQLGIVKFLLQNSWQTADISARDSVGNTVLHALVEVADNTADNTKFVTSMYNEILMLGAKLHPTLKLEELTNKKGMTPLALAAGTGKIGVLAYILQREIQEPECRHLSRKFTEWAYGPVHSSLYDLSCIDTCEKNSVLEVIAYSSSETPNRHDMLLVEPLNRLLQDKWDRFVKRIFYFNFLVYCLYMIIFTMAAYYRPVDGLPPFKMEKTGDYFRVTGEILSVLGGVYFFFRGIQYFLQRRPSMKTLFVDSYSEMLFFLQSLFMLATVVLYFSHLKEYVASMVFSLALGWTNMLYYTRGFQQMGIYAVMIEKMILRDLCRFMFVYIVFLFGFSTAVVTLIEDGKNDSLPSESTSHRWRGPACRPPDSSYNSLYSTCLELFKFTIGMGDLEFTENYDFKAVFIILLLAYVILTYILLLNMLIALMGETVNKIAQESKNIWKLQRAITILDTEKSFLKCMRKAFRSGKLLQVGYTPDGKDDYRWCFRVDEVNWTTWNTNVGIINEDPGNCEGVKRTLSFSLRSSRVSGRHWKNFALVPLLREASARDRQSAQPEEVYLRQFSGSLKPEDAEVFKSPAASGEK
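Cells expressing TRPV1 were dye-loaded with Fluo-8 and read kinetically: 10 s baseline, 3 min after compound (agonist portion), then 2 min after EC20 capsaicin (allosteric enhancer portion). Calcium-bound dye fluorescence at 480/520 nm.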
D1 ag – Allosteric Agonists of the Human D1 Dopamine Receptor: qHTS; AID 504660, 2011; hit rate 1% among 360,000; HEK293 T-REx D1 cells, calcium flux, agonist mode; D(1A) dopamine receptor (Homo sapiens), P21728; activation, % at 2 µM; in the data active means activation above about 30%
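Inducible HEK293 T-REx D1 cells, force-coupled to calcium signalling, were plated at 4000 cells/well with tetracycline and held overnight at 30 C. After no-wash calcium dye loading, compound-evoked calcium rise over 180 s flagged agonists.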
TRPV1 potentiator – HTS Assay for Compounds that Act as Potentiators of the Vanilloid Receptor 1; TRPV1-expressing cells, Fluo-8 calcium influx, capsaicin EC20 potentiation; potentiation, % at 8.33 µM; hit rate 0.02% among 320,000; AID 540277, 2011; in the data active means potentiation above about 80%; inconclusive means between about 30% and that limit
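Fluo-8 calcium influx in TRPV1-expressing cells, kinetic read (ex 480/em 520 nm). Compound added and read 3 min for agonist activity, followed by capsaicin at EC20 final and 2 min further read for enhancement.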
D1 PAM – Potentiators of Human D1 Dopamine Receptor: qHTS; D(1A) dopamine receptor (Homo sapiens), P21728; HEK293 TREx D1 cells, calcium flux, dopamine EC20 potentiation; potentiation, % at 10 µM; hit rate 0.036% among 360,000; AID 504651, 2011; in the data active means potentiation above about 30%
D1 antag – Antagonist of Human D 1 Dopamine Receptor: qHTS; D(1A) dopamine receptor (Homo sapiens), P21728; AID 504652, 2011; hit rate 3.2% among 360,000; HEK293 TREx D1 cells, calcium flux, dopamine EC80; stronger effect = lower value; activity change, negative = inhibition, % at 10 µM; in the data active means activity change below about -30%
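Tetracycline-induced HEK293 T-REx cells with force-coupled D1 receptor were loaded with a no-wash calcium dye. Compound was added after a 10 s baseline and read kinetically for 180 s; EC80 dopamine was then added and calcium flux followed another 180 s.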
Of the large screens only hits and unclear results are named; the others gave an inactive call; ! = not active in a repeat. Compounds with a hit are over-represented: about 4.2% of the library has one in this group of screens.

CCCCSc1nnc2n(-c3ccc(OC)cc3)c(=O)c3c4c(sc3n12)COC(C(C)C)C4 (stereo unspecified)	none (no result: TRPV1 ag, TRPV1 potentiator)
Cc1nc2[nH]onc2c2nccc(=O)c12	D1 antag -39
O=c1oc2c(CN3CCCCC3)c(O)ccc2cc1-c1nc2ccccc2[nH]1	TRPV1 ag 84.6, D1 ag 136.0
O=c1oc2ccccc2c(NCc2ccccc2F)c1[N+](=O)[O-]	none
O=C(NCCc1ccc(O)cc1)c1ccc(Cl)cc1	TRPV1 ag inconclusive, D1 antag -32
COc1ccc(/C=C2\Sc3ccc(C(=O)N4CCN(Cc5ccccc5)CC4)cc3N(C)C2=O)cc1OC	none
COc1ccc(NC(=O)CSc2nc(-c3ccc(C)cc3)cc(C(F)(F)F)c2C#N)cc1	D1 antag -41
CCCCCCCCCCCCOC(=O)C[N+](C)(C)C	D1 ag 44, D1 antag -35
COC1CCCN(Cc2cn(C)nc2-c2ccc(Oc3ccccc3)cc2)C1 (stereo unspecified)	none
COc1ccc(NC(=O)N2CCOc3ccc(Cl)cc32)cc1	none (no result: TRPV1 ag, TRPV1 potentiator)
COc1ccc(N(C(=O)c2ccco2)S(=O)(=O)c2cccs2)cc1	none
O=C(NCc1cccc(Cl)c1)c1cc2ccc3cccnc3c2[nH]1	none (no result: TRPV1 ag, TRPV1 potentiator)
O=C(Nc1nc(-c2ccc(F)cc2)cs1)c1cccc(N2C(=O)CCC2=O)c1	none
CC(C)N(C(=O)Cn1cc(S(=O)(=O)Cc2ccc(Cl)cc2)c2ccccc21)C(C)C	none (no result: TRPV1 ag, TRPV1 potentiator)
CN1CCN(c2cc(N3CCc4ccccc4C3)c(F)cc2[N+](=O)[O-])CC1	D1 antag -54
COc1ccc(N(CC(=O)NC2CCCCC2)C(=O)c2ccc(C)s2)c(OC)c1	D1 antag -35 (no result: D1 PAM)
CCCCNC(=S)Nc1ccc(-c2nc3ccc(C)cc3s2)cc1	D1 antag -47
CN1CCCCC1CCN1c2ccccc2Sc2ccc(S(C)=O)cc21 (stereo unspecified)	D1 antag -84
CC(C)COP(=O)(c1ccc(N(C)C)cc1)C(O)c1cccnc1 (stereo unspecified)	D1 antag -86
O=C(CNC(=O)C1COc2ccccc2O1)N/N=C\c1ccc(Cl)cc1 (stereo unspecified)	D1 antag -36 (no result: TRPV1 ag, TRPV1 potentiator)
COC(=O)c1c(N)nc(C)n1-c1ccc(OC)cc1	D1 PAM 41
CC(NC(=O)C12CC3CC(CC(C3)C1)C2)c1ccc(F)cc1 (stereo unspecified)	TRPV1 potentiator inconclusive, D1 antag -51
CC(Oc1ccc(C(C)(C)C)cc1)c1ccnc2nc(/N=C/N(C)C)nn12 (stereo unspecified)	D1 ag 46
NCCOc1ccc(C2CCCCC2)cc1	D1 ag 32
COc1cc2c(cc1OC)C(COc1ccc3c(C)cc(=O)oc3c1)N(C(=O)c1cccc(C)c1)CC2 (stereo unspecified)	none (no result: TRPV1 ag, TRPV1 potentiator)
COc1ccc(C(=O)N2CCN(Cc3ccccn3)CC2)cc1	none
O=C(COC(=O)c1cc(S(=O)(=O)NCc2ccccc2)ccc1O)NCc1ccccc1	none
CCC(=O)N(CC)c1nc(-c2cc(OC)ccc2OC)cs1	D1 ag 34
COC(=O)c1cc(S(=O)(=O)NCC2CCN(Cc3ccc(F)cc3)CC2)c[nH]1	none
CN(C(=O)Cn1cc(S(=O)(=O)Cc2ccccc2Cl)c2ccccc21)c1ccccc1	none (no result: TRPV1 ag, TRPV1 potentiator)
COc1ccc(NC(=O)c2cccc(OC(=S)N3CCOCC3)c2)cc1	TRPV1 ag inconclusive
CCCOc1ccc(NC(=O)CC2C(=O)N(c3cccc(OC)c3)C(=O)N2Cc2cccs2)cc1 (stereo unspecified)	none (no result: TRPV1 ag, TRPV1 potentiator)
C/C(=N\Nc1ccc2nncn2n1)c1ccc(Cl)s1	TRPV1 ag 114.8
Cc1ccccc1CCNC(=O)c1ccc2c(c1)c(C)c(C)n2C	none (no result: TRPV1 ag, TRPV1 potentiator)
Cc1ccc(S(=O)(=O)/N=C2/NC(=O)/C(=C/c3cc([N+](=O)[O-])ccc3O)S2)cc1	D1 ag 218
Cc1ccc(C)c(CN2CCC(CNC(=O)Nc3ccc(Cl)cc3)CC2)c1	D1 antag -33
COc1cccc(NC(=O)Nc2ccc3snnc3c2)c1	D1 ag 37 (no result: TRPV1 ag, TRPV1 potentiator)
CCCCNC(=O)c1cccc(NC(=O)c2nsc3ccccc23)c1	none (no result: TRPV1 ag, TRPV1 potentiator)
CC1=C(C(=O)N2CCN(c3cccc(C)c3C)CC2)C2(CCCCC2)OC1=O	none (no result: TRPV1 ag, TRPV1 potentiator)
COC(=O)c1ccccc1NC1c2ccccc2C(=O)N1c1cccnc1 (stereo unspecified)	none
CCCCOc1ccc(C(=O)NCC2(c3ccccc3)CCOCC2)cc1	TRPV1 potentiator inconclusive, D1 antag -40
COc1ccc([C@H]2CC(=O)C=C(c3ccccc3)C2)cc1OC	none
CCOc1ccc(NC(=O)N(Cc2c[nH]c3ccccc23)C2CCCCC2)cc1	none (no result: TRPV1 ag, TRPV1 potentiator)
CCNC(=O)C1CC(=O)N(c2ccc(OCC)cc2)C1 (stereo unspecified)	none
COc1ccc(CCN(C)CCC(=O)Nc2ccc(C)cc2)cc1OC	none
Cc1ccc(-c2nc(N)sc2CC(=O)OCC(=O)N2C(C)CCCC2C)cc1 (stereo unspecified)	none
CCc1ccc(OCC(=O)N(Cc2ccc(OC)cc2)C2CCS(=O)(=O)C2)cc1 (stereo unspecified)	none (no result: TRPV1 ag, TRPV1 potentiator)
COC(=O)C1=CN(Cc2ccc(F)cc2)C=C(C(=O)OC)C1c1cc(OC)c(OC)c(OC)c1	D1 antag -41
Cc1ccccc1N(CC(=O)NCc1ccco1)C(=O)CCC(=O)Nc1nccs1	D1 antag -32
Cc1cccc([C@@H](NC(=O)OC(C)(C)C)C(=O)OC(C)(C)C)c1	TRPV1 ag inconclusive (no result: D1 antag)
O=C(NC1CCCCCCC1)c1ccco1	D1 antag -31
COc1ccc(-c2csc(NS(=O)(=O)c3ccc([N+](=O)[O-])cc3)n2)cc1	D1 antag -31
CCOC(=O)C1CCCN(C(=O)c2ccc3c(c2)N(Cc2cccc(Cl)c2)C(=O)c2ccccc2S3(=O)=O)C1 (stereo unspecified)	none (no result: TRPV1 ag, TRPV1 potentiator)
N#CC1(Nc2cccc(Br)c2)C(=O)Nc2ccccc21 (stereo unspecified)	D1 ag 53, TRPV1 potentiator inconclusive
CC(C)CCNC(=O)C1CCN(Cc2cccc(OCc3ccccc3)c2)CC1	TRPV1 ag 92, D1 ag 42
CCOc1ccc(-c2c(C)nn3c(C)c(C(=O)NCc4ccc(C)o4)cnc23)cc1OCC	D1 antag -34 (no result: TRPV1 ag, TRPV1 potentiator)
CCCNC(=O)C1=CC(c2ccc3c(c2)OCO3)=NS(=O)(=O)N1C	none (no result: TRPV1 ag, TRPV1 potentiator)
CCCc1ccc(OCc2ccc(C(=O)Nc3ccccc3C(=O)OC)o2)cc1	none (no result: TRPV1 ag, TRPV1 potentiator)
CCOc1ccccc1N(C)S(=O)(=O)c1ccc2c(c1)CC(C)N2C(=O)C1CC1 (stereo unspecified)	D1 antag -31.8
CCOc1ccccc1NC(=O)C(OC(=O)C1CC1)c1ccccc1 (stereo unspecified)	D1 ag 30
CC(C)c1ccc(S(=O)(=O)c2cnc(SCC(=O)Nc3cccc(C(F)(F)F)c3)nc2N)cc1	none (no result: TRPV1 ag, TRPV1 potentiator)
CCCC(=O)Nc1ccc(Cl)c(NC(=S)NC(=O)C(C)C)c1	D1 antag -37
CC(=O)N1CCCc2cc(S(=O)(=O)N3CCCC(C(=O)NCc4ccccc4)C3)ccc21 (stereo unspecified)	D1 antag -30!
O=C(Nc1ccc(Oc2cccnc2)cc1)c1ccccc1F	D1 antag -42

High-throughput results: PubChem BioAssay, National Center for Advancing Translational Sciences (NCATS)
